These results are taken from PubChem BioAssay (NCATS).

SMILES strings stand for the structures. “And” between values parts separate entries of the source, which are not always exact repeats. Equal values may be shown once. Inconclusive results are not listed. The source made the active and inactive calls. Unless noted, calls follow the shape of the full dose curve.

A short description of test [1]: MultiTox-Fluor Cytotoxicity Assay - LYMP1-001 - Live Cells (AID 947; active = well fitted curve in the direction sought with a large enough effect; an effect the other way counts as inactive or inconclusive;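 also: 0% = DMSO only and full inhibition = tetraoctylammonium bromide control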).
The nature of test [2]: MultiTox-Fluor Cytotoxicity Assay - LYMP1-002 - Dead Cells (AID 960; active = well fitted curve in the direction sought with a large enough effect; an effect the other way counts as inactive or inconclusive;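 also: 0% = DMSO and 100% = tetraoctylammonium bromide; nearly all actives have a fitted effect of over 60% in size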). The method, boiled down:
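Dead-cell fluorescence (Ex/Em 485/520) after 16 h compound exposure at 37 C of LYMP1-002 lymphoblastoid cells in complete medium; AC50 by Hill equation, with data scaled between DMSO and 15 uM tetraoctylammonium bromide.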

Test [3] deals with Estrogen receptor (Homo sapiens) (UniProt P03372). In words: qHTS assay for small molecule antagonists of estrogen receptor alpha signaling (AID 588513; active = well fitted curve in the direction sought with a large enough effect in the signal ratio, with a control signal flat, not every such curve was filed as active; the % refers to the signal ratio; also: % is scaled to controls: 0 for no effect and ±100 for the full control effect). The method, boiled down: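 Fluorescence from CCF4 substrate after 2 h at room temperature gave reporter activity; cells had been exposed to compound and 0.5nM 17-beta-estradiol for 18 h at 37 C. Hill-equation fitting yielded IC50 and maximal response.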
(qHTS replaces the single test concentration by a dilution series.)

Test [4] shares this target. In words: qHTS assay for small molecule agonists of estrogen receptor alpha signaling (AID 588514).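 Also: 0% = vehicle only and 100% = reference agonist; nearly all actives have a fitted effect of over 70% in size.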 The method, boiled down: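 EC50 and efficacy came from Hill fits of beta-lactamase reporter signal (CCF4 dye, 2 h at room temperature) scaled between DMSO and 20 nM 17-beta-estradiol. Agonist mode: HEK293 ER-alpha-UAS-bla cells in charcoal/dextran-stripped serum medium, 18 h compound exposure at 37 C.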

For test [5], the target named is Glucocorticoid receptor (Homo sapiens) (UniProt P04150). In words: qHTS assay for small molecule agonists of glucocorticoid receptor signaling (AID 588532; active = well fitted curve in the direction sought with a large enough effect in the signal ratio, with a control signal flat; the % refers to the signal ratio;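 also: 100% = dexamethasone at 0.1 µM and 0% = DMSO only wells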). The note with it: HeLa MMTV-bla, beta-lactamase ratio, agonist, 18 h; stronger effect = higher value; percent of dexamethasone control, DMSO zero. The method, boiled down:
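Agonist-mode qHTS: GRE-driven beta-lactamase in HeLa cells exposed 18 h to titrated compounds (up to 92 uM), then CCF4 ratio read after 2 h at RT; Hill-fitted EC50, efficacy relative to 0.1 uM dexamethasone.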

In test [6] the target is Vitamin D3 receptor (Homo sapiens) (UniProt P11473). Description: qHTS assay for small molecule antagonists of vitamin D receptor signaling (AID 588541).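 Also: receptor activated by calcitriol during compound treatment; series mostly up to about 77 µM; % is scaled to controls: 0 for no effect and ±100 for the full control effect.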 The method, boiled down:
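Antagonist-mode beta-lactamase reporter assay: HEK293T VDR-UAS-bla cells were exposed to titrated compound alongside 1-alpha,25-dihydroxyvitamin D3 at 3 nM final for 16 h. Values were normalized to the 50 nM agonist control and DMSO basal, with IC50 and efficacy from Hill equation fits.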

The target is the same in test [7]. In words: qHTS assay for small molecule agonists of vitamin D receptor signaling (AID 588543).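 Also: 0% = DMSO basal and 100% = reference agonist control.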 The method, boiled down: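 Reporter cells (HEK293T, VDR-UAS-bla) were seeded in medium with 2% charcoal-stripped serum and incubated 5 h, then compounds in concentration series were added for 16 h at 37 °C. Stimulation was scaled between DMSO basal and 50 nM 1α,25-dihydroxyvitamin D3.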

Test [8] in a line: qHTS assay for small molecule agonists of retinoid X receptor alpha signaling (AID 588544).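 As to activation: 0% = DMSO basal wells and 100% = reference agonist.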 To be noted: HEK293T RXRa-UAS-bla, beta-lactamase reporter, 18 h; 530 nm emission.
The target of test [9] is Retinoic acid receptor RXR-alpha (Homo sapiens) (UniProt P19793). Described as above.
For test [10], the target named is Thyroid hormone receptor beta (Homo sapiens) (UniProt P10828). In words: qHTS assay for small molecule antagonists of thyroid hormone receptor beta signaling (AID 588547; active = well fitted inhibition curve with a large enough effect in the signal ratio, with a control signal flat, not every such curve was filed as active; the % refers to the signal ratio;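 also: cells stimulated with 0.4 nM T3 agonist during compound exposure; series mostly up to about 77 µM; % is scaled to controls: 0 for no effect and ±100 for the full control effect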). To be noted: TR-UAS-bla HEK293, beta-lactamase ratio, antagonist mode, 18 h. The method, boiled down:
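Inhibition of T3-driven (0.4nM final) beta-lactamase reporter activity was measured over 0.59 nM to 92 uM compound after 18 h at 37 C. The cells were GripTite HEK293 TR-UAS-bla in charcoal/dextran-stripped serum, with CCF4 ratio read-out and IC50 from Hill fits.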

For test [11], the target named is Voltage-gated inwardly rectifying potassium channel KCNH2 (Homo sapiens) (UniProt Q12809). Description: qHTS Assay for Small Molecule Inhibitors of the Human hERG Channel Activity (AID 588834; active = well fitted curve in the direction sought with a large enough effect; an effect the other way counts as inactive or inconclusive;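 also: top concentration of the series differs between compounds; % is scaled to controls: 0 for no effect and ±100 for the full control effect; lower thallium flux fluorescence means stronger hERG block; nearly all actives have a fitted effect of over 50% in size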). The method, boiled down:
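Step 1: BacMam hERG transduction of U2OS, 4 hrs RT. Step 2: overnight 37 °C, plate 2000 cells/well, 4 hr. Step 3: FluxOR load, compound 10 min, stimulate, read fluorescence.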

Test [12] in a line: qHTS assay for small molecule activators of the p53 signaling pathway (AID 651743; active = well fitted activation curve with a large enough effect in the signal ratio, not every such curve was filed as active; the % refers to the signal ratio; also: series mostly up to about 92 µM; % of control where 0% means no effect). The note with it: HCT-116 p53RE-bla, beta-lactamase FRET ratio, 16 h; activation: stronger effect = higher value. The method, boiled down: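 After 16 hours compound treatment at 37 C, HCT-116 cells stably expressing p53RE-driven beta-lactamase were loaded with LiveBLAzer B/G FRET substrate for 2 hours at room temperature. Fluorescence intensity served as the p53 activation read-out.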

Test [13] in a line: qHTS assay for small molecule disruptors of the mitochondrial membrane potential - 1 hr assay (AID 651754). Also: % is scaled to controls: 0 for no effect and ±100 for the full control effect; nearly all actives have a fitted effect of over 35% in size. The method, boiled down:
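Mitochondrial potential in living HepG2 cells after 1 hr compound treatment at 37C was read with Mito-MPS dye added for a further 30 min. Red aggregate and green monomer fluorescence were measured; loss of potential leaves dye as cytoplasmic monomers.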

In test [14] the target is Tumor necrosis factor (Homo sapiens) (UniProt P01375). Description: qHTS assay to identify small molecules that stimulate Tumor Necrosis Factor-alpha (TNF-alpha) secretion (AID 651757; active = well fitted curve in the direction sought with a large enough effect in the signal ratio; the % refers to the signal ratio; also: 0% is about no effect). The method, boiled down: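 Secreted TNF-alpha quantified by TR-FRET sandwich of two labeled anti-TNF-alpha antibodies, incubated 3 hr at room temperature. Preceded by 17 hr, 37 C compound treatment of THP-1 cells at 3000 cells/well.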

Test [15] in a line: qHTS assay for environmental chemicals that activate the Aryl hydrocarbon Receptor (AhR) signaling pathway (AID 651777; active = well fitted curve in the direction sought with a large enough effect; an effect the other way counts as inactive or inconclusive; also: % of control where 0% means no effect; nearly all actives have a fitted effect of over 15% in size). To be noted: 1A2-DRE human hepatoma cells, luciferase, 24 h; activation: stronger effect = higher value. The method, boiled down:
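Stable CYP1A2 promoter/DRE-luciferase human hepatoma line treated 24 hr; One-Glo luminescence, 30 min RT.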

The nature of test [16]: qHTS assay for small molecule agonists of the antioxidant response element (ARE) signaling pathway measured by Nrf2-dependant transcriptional activity (AID 720636; active = well fitted curve in the direction sought with a large enough effect in the repeat runs; an effect the other way counts as inactive or inconclusive;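 also: HepG2 cells with an ARE-driven luciferase reporter; % of control where 0% means no effect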). The method, boiled down:
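Reporter gene assay, HepG2 ARE-luc: 16 hr compound, 37 C, 5% CO2; read-out luciferase luminescence.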

A short description of test [17]: qHTS assay for small molecule antagonists of the retinoid-related orphan receptor gamma (ROR-gamma) signaling pathway - cell viability counter screen (AID 720652; active = well fitted curve in the direction sought with a large enough effect in the repeat runs; an effect the other way counts as inactive or inconclusive;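 also: series mostly up to about 92 µM; compound exposure lasted 16 hr before ATP read; % is scaled to controls: 0 for no effect and ±100 for the full control effect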). The method, boiled down: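 Cytotoxicity counter screen: intracellular ATP (CellTiter-Glo luminescence) measured in the doxycycline-induced CHO RORE-luciferase reporter line after 16 hr compound exposure at 37 C, 5% CO2.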

In test [18] the target is Nuclear receptor subfamily 1 group I member 2 (Rattus norvegicus) (UniProt Q9R1A7). In words: qHTS assay for small molecule activators of the rat pregnane X receptor (rPXR) signaling pathway (AID 651751; call rule not given here; also: 0% is about no effect). The note with it: rPXR reporter cells, luciferase (One-Glo), 24 h.
The nature of test [19]: qHTS assay for small molecule activators of the human pregnane X receptor (PXR) signaling pathway (AID 720659; call rule not given here; also: 0% is about no effect).
For test [20], the target named is Peroxisome proliferator-activated receptor gamma (Homo sapiens) (UniProt P37231). Description: qHTS assay for small molecule agonists of peroxisome proliferator-activated receptor gamma signaling (AID 588536; active = well fitted curve in the direction sought with a large enough effect in the signal ratio, with a control signal flat, not every such curve was filed as active; the % refers to the signal ratio;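 also: 0% = DMSO basal wells and 100% = rosiglitazone at 2 µM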). The method, boiled down:
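Cells were plated and held 6–6.5 h at 37 C, then compounds were added as a titration series. After a further 16 h, CCF4 dye was loaded for 2 h at room temperature and emission at 460/530 nm recorded.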

Chain of Tumor necrosis factor (Homo sapiens) (P01375 whole entry, looked up): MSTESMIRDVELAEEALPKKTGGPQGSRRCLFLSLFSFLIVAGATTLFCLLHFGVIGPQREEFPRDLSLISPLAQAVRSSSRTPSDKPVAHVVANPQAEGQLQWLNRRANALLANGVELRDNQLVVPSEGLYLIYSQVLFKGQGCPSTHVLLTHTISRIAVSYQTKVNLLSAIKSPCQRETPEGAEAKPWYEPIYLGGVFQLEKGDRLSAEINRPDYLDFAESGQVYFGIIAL
Chain of Glucocorticoid receptor (Homo sapiens) (P04150 whole entry, looked up): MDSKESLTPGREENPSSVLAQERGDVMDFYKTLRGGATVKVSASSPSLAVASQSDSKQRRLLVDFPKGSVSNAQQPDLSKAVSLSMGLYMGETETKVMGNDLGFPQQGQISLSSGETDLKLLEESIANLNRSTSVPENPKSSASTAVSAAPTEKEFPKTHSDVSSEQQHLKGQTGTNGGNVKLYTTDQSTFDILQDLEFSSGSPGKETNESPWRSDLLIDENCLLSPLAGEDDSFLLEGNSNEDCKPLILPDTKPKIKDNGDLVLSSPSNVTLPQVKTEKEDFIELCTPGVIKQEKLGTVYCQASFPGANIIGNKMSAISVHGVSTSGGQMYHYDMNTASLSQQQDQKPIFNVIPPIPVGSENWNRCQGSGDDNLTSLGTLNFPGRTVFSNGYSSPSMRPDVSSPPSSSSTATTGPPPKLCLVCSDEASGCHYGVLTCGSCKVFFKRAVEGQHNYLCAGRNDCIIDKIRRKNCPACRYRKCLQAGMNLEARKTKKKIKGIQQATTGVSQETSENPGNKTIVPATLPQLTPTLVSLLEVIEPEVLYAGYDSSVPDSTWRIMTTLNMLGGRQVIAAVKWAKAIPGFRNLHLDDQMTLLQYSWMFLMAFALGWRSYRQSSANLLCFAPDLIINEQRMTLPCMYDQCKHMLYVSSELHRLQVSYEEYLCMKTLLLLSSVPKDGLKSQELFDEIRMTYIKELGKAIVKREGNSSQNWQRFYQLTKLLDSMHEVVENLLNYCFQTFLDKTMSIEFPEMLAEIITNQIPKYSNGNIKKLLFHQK
Chain of Nuclear receptor subfamily 1 group I member 2 (Rattus norvegicus) (Q9R1A7 whole entry, looked up): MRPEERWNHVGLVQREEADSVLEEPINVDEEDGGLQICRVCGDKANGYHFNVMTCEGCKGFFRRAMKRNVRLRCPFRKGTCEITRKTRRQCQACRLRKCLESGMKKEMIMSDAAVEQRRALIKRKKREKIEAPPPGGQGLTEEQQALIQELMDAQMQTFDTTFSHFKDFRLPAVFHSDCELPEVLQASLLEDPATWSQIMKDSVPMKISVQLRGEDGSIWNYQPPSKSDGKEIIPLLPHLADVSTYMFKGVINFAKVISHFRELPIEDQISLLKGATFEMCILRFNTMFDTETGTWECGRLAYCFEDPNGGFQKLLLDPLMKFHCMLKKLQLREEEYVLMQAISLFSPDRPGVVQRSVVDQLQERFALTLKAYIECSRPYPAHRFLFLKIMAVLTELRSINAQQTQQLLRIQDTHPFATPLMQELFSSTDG
Chain of Retinoic acid receptor RXR-alpha (Homo sapiens) (P19793 whole entry, looked up): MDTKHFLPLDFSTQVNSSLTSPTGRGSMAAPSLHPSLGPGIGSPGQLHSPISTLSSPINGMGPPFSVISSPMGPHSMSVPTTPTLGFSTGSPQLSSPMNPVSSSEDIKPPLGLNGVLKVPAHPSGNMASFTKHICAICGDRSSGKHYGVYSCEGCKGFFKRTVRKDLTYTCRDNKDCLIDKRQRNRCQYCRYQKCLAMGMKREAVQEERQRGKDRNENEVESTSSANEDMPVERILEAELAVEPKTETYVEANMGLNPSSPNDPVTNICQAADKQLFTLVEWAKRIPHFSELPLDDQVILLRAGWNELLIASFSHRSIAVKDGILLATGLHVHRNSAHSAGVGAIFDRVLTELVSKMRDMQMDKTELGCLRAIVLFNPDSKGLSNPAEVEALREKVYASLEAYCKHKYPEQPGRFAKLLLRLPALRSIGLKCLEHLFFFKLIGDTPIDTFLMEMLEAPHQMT
Chain of Vitamin D3 receptor (Homo sapiens) (P11473 whole entry, looked up): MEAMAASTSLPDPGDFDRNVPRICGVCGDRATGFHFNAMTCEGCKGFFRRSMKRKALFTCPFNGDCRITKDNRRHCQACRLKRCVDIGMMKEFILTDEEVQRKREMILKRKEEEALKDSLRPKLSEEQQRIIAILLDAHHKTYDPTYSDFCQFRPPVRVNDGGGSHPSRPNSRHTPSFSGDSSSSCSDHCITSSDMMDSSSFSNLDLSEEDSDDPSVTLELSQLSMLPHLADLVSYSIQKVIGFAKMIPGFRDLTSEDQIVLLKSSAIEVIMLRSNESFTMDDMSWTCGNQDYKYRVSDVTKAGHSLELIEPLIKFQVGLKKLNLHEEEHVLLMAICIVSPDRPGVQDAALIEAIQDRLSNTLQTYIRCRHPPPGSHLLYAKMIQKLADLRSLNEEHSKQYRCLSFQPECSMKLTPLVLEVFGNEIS
Chain of Voltage-gated inwardly rectifying potassium channel KCNH2 (Homo sapiens) (Q12809 whole entry, looked up): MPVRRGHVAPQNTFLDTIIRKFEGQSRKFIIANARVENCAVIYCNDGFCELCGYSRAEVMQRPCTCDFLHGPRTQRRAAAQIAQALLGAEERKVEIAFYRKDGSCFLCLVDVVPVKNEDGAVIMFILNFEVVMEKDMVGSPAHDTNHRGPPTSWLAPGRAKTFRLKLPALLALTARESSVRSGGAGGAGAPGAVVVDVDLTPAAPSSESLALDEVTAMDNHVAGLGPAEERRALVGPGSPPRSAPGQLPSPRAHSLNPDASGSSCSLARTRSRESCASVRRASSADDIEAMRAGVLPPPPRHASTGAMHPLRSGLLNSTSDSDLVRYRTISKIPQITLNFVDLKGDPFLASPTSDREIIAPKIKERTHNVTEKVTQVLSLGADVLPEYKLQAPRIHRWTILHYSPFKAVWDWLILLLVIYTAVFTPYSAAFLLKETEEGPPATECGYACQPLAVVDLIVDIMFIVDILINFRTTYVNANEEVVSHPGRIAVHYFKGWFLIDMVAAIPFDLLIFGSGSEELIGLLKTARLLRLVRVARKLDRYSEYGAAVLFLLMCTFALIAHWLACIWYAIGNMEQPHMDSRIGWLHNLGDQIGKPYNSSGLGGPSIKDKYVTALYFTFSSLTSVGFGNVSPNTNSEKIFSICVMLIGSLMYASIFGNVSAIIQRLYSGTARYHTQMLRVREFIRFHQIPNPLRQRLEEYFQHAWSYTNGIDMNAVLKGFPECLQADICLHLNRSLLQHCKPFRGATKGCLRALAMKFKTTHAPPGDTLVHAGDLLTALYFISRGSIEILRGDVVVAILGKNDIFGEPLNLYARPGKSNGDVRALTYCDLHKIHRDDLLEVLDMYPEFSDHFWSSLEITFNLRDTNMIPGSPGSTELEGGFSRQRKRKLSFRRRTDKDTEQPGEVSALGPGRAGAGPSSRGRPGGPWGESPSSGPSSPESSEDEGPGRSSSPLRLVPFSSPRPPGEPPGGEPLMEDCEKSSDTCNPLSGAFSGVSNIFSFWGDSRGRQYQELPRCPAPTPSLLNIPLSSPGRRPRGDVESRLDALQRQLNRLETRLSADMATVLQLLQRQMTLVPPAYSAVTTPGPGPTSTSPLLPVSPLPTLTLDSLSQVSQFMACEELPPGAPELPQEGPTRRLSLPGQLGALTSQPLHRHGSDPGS
Chain of Estrogen receptor (Homo sapiens) (P03372 whole entry, looked up): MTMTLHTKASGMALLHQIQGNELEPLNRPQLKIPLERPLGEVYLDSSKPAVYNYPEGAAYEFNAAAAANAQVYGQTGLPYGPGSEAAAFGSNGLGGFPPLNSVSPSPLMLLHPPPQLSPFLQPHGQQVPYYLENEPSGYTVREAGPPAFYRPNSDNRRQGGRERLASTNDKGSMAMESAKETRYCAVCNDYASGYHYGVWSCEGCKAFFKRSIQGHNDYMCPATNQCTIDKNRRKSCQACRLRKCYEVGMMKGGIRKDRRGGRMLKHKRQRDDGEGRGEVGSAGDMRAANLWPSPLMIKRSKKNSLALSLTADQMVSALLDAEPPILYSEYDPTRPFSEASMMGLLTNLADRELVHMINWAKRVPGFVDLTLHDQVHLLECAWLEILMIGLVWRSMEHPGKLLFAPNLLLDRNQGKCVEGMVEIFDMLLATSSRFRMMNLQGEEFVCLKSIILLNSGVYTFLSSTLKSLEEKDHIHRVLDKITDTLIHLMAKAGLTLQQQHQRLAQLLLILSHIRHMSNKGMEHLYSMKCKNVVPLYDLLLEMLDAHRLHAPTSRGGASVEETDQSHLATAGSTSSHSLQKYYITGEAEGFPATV
Chain of Peroxisome proliferator-activated receptor gamma (Homo sapiens) (P37231 whole entry, looked up): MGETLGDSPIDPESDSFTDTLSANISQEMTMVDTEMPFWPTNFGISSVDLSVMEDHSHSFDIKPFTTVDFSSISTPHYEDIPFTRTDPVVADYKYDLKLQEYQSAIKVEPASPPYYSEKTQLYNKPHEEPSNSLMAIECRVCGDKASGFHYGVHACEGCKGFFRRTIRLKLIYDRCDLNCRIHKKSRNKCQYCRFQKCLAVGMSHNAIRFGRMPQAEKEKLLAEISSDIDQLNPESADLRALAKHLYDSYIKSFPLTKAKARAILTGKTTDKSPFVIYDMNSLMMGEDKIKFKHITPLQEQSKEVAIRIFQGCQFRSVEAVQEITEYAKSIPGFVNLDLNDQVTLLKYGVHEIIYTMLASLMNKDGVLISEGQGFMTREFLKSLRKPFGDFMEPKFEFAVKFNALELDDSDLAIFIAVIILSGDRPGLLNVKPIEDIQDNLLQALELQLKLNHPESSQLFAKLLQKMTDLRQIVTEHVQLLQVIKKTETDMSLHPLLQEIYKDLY

With `Clc1cc(Cl)c(Cl)c(Cl)c1Cl`, the Potency result in test [1], in [2], in test [3], in [4], in [11] and in test [13] was “inactive” each time. In addition, the Potency result in [16] and in test [17] was “inactive” each time. The activation in test [5] was -4.89% (inactive) and 1.1% (inactive); in test [12] it was -3.68% (inactive) and 2.1% (inactive); in test [15] it was 0.277% (inactive) and 2.12% (inactive). The outcome in test [6], in test [7], in [9], in [14] and in test [19] was inactive. In addition, the max response was -1.44% and -10.6% in test [8]; 0.274% (inactive) and 3.7% (inactive) in test [18]. Further, the activity change % (negative = inhibition) in test [10] was 4.53% (inactive) and 17.6% (inactive).

For the molecule `ClCCCl`, the Potency result in test [1], in test [2], in test [3], in test [4], in [11] and in test [13] was “inactive” in each case. Also, the Potency result in test [16] and in test [17] was “inactive” in each case. Further, the activation was -0.189% (inactive) and 0.123% (inactive) and 2.5% (inactive) in test [5]; 0.154% (inactive) and -1.95% (inactive) and -0.964% (inactive) in test [12]; 0.113% (inactive) and 1.25% (inactive) and 1.3% (inactive) in [15]. Further, the outcome in test [20], in [6], in test [7], in test [9], in test [14] and in test [19] was inactive. Also, the max response in [8] is -4.78% and -12% and 1.75%; in test [18], 1.44% (inactive) and 0.0885% (inactive) and 1.57% (inactive). Moreover, the activity change % (negative = inhibition) in test [10] is 4.14% (inactive) and 2.63% (inactive) and 8.67% (inactive).

`CCC(O)OC(O)CC` (stereo not drawn): the Potency result in [1], in [2], in test [3], in test [4], in test [11] and in test [13] was “inactive” each time. Further, the Potency entry in test [16] and in test [17] was “inactive” each time. In addition, the activation is 1.96% (inactive) and -2.19% (inactive) and -0.591% (inactive) in test [5]; 0.0103% (inactive) [middle of 4 runs] in test [12]; 0.464% (inactive) [middle of 4 runs] in test [15]. The molecule was called inactive in test [20], in test [6], in [7], in [9], in [14] and in test [19]. Also, the max response in test [8] is -2.11% and -3.85% and -13.7%; in test [18] it was -0.225% (inactive) [middle of 4 runs]. In addition, the activity change % (negative = inhibition) in [10] is -5.47% (inactive) [middle of 4 runs].

With `COc1ccc2nc(N)sc2c1`, the Potency entry in test [1], in test [2], in test [3], in test [4], in [11] and in test [13] was “inactive” in each case. Besides, the Potency result in test [17] was “inactive”. In addition, the activation in test [5] was -7.22% (inactive) and -9.63% (inactive). Also, the molecule was classed as inactive in test [20], in test [6], in [7] and in test [9]. Besides, the max response in test [8] is -6.78% and -2.22%. For the same molecule, in test [10], the activity change % (negative = inhibition) was -0.575% (inactive) and 14.1% (inactive).
